Experimental data reported in PubChem BioAssay (NCI).
The panel holds about 83,000 compounds, 20% with a hit somewhere; the sample as a whole holds those more often.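 Single-dose data. Exposure time 48 hours. Values below 10 considered active.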 Unmarked numbers belong to inactive results. The source made the active and inactive calls.

How the values were obtained:
Experiment in all cases: NCI-60 one-dose screen, 48 h (100 = growth as untreated, 0 = no growth, -100 = all killed)
Conditions in all cases: 10 µM
HCT-15 colon = tested on: HCT-15 colon
HT29 colon = tested on: HT29 colon
SNB-75 CNS = tested on: SNB-75 CNS
SNB-19 CNS = tested on: SNB-19 CNS
U251 CNS = tested on: U251 CNS
PC-3 prostate = tested on: PC-3 prostate
SK-MEL-5 melanoma = tested on: SK-MEL-5 melanoma
UACC-62 melanoma = tested on: UACC-62 melanoma
LOX IMVI melanoma = tested on: LOX IMVI melanoma
SK-MEL-28 melanoma = tested on: SK-MEL-28 melanoma
SK-MEL-2 melanoma = tested on: SK-MEL-2 melanoma
EKVX NSCLC = tested on: EKVX NSCLC
SN12C renal = tested on: SN12C renal
UO-31 renal = tested on: UO-31 renal
TK-10 renal = tested on: TK-10 renal
ACHN renal = tested on: ACHN renal
CAKI-1 renal = tested on: CAKI-1 renal
A498 renal = tested on: A498 renal
CCRF-CEM leukemia = tested on: CCRF-CEM leukemia
MOLT-4 leukemia = tested on: MOLT-4 leukemia

| SMILES | growth (HCT-15 colon) [%] | growth (HT29 colon) | growth (SNB-75 CNS) | growth (SNB-19 CNS) | growth (U251 CNS) | growth (PC-3 prostate) | growth (SK-MEL-5 melanoma) | growth (UACC-62 melanoma) | growth (LOX IMVI melanoma) | growth (SK-MEL-28 melanoma) | growth (SK-MEL-2 melanoma) [%] | growth (EKVX NSCLC) | growth (SN12C renal) | growth (UO-31 renal) [%] | growth (TK-10 renal) [%] | growth (ACHN renal) [%] | growth (CAKI-1 renal) | growth (A498 renal) | growth (CCRF-CEM leukemia) | growth (MOLT-4 leukemia) |
| --- | --- | --- | --- | --- | --- | --- | --- | --- | --- | --- | --- | --- | --- | --- | --- | --- | --- | --- | --- | --- |
| N#C/C(=C\N1C(=O)/C(=C/c2cccc([N+](=O)[O-])c2)SC1=S)c1nc2ccccc2s1 | 95 | 90.6% | 82.5% | 88.8% | 69% | 83.5% | 64.6% | 63.3% | 79.8% | 92.4% | 73.1 | 81% | 94.9% | 56.3 | 120 | 81.5 | 85.2% | 71.8% | 85.9% | 87% |
| CCN(CC)CC(O)CNc1ccnc2cc(Cl)c(Cl)cc12 (configuration not stated) | 69.5 | 77.6% | 92.9% | 110% | 75.4% | 80% | 84.7% | 92.8% | 73.9% | 97.6% | 108 | 92% | 79% | 53.7 | 95.2 | 98.4 | 80.7% | 98.7% | 94.9% | 82.3% |
| C[C@]12CC[C@H]3[C@@H](CCC4=CC(=O)CC[C@@]43C)[C@@H]1CC[C@@H]2c1csc(N)n1 | 46.5 | 56.6% | 92.5% | 71.5% | 56.9% | 19.3% | 9.04% (active) | 41.8% | 59.3% | 82.8% | 62.9 | 23.6% | 71.8% | 44 | 87.3 | 77.2 | 47.3% | 84.3% |  | 27.7% |
| N#CC1C=Cc2c(ccc3ccccc23)N1C(=O)c1ccccc1 (configuration not stated) | 20.6 | 8.15% (active) | 22% | 43.3% | 24% | 32.6% | 12.7% | 37.7% | 27.5% | 48.9% | 40.7 | 17.3% | 39.1% | 38.2 | 52.8 | 42.7 | 20.6% | -7.88% (active) | 20.3% | 18.9% |
| COc1ccc2c(c1)/C(=C/c1cc(OC)c(OC)c(OC)c1)C(=O)N2C | 12.6 | 11.8% | -14.6% (active) | 4.75% (active) | 5.64% (active) | 38.3% | -12.7% (active) | 18.9% | 10.8% | 28.8% | 24.3 | 47.3% | 25.3% | 16.9 | 22.1 | 26.9 | -8.56% (active) | 23.4% | 20.4% | 16% |
| COc1cc(-c2nc(-c3nnc(-c4cccnc4)o3)c3ccccn23)cc(OC)c1OC | 111 | 97.4% | 96.7% | 102% | 95% | 101% | 90.7% | 106% | 97.3% | 121% | 111 | 106% | 99.6% | 74.9 | 109 | 99 | 104% | 83% |  | 93.7% |
| CCOC(=O)c1cc2c(n1Cc1cc(OC)cc(OC)c1)-c1oncc1CC2 | 21.9 | 5.66% (active) | -0.349% (active) | 38.7% | 23.5% | 27.4% | 24.6% | 40.3% | 49.5% | 33.8% | 26.7 | 34.5% | 40.9% |  | 53.2 | 47.1 | 29.2% | 24.9% | 13.2% | 23.6% |
| COc1ccc(C(=O)n2nc(CC(=O)NCc3ccccc3)nc2N)cc1 | 107 | 108% | 92.9% | 97.3% | 105% | 101% | 111% | 93% | 101% | 108% | 97.5 | 113% | 92.5% |  | 103 | 117 | 110% | 110% | 104% | 89.8% |
| Clc1cc(Cl)c(Cl)c(-c2nc(-c3cccnc3)cs2)c1 | 87.1 | 46.3% | 91.7% | 103% | 88.7% | 88.5% | 93.9% | 77.5% | 64.4% | 72.2% | 99.3 | 93.2% | 94.2% |  | 82.6 | 61.5 | 48.7% | 104% | 62.6% | 56.9% |
| CC1(C)Cc2c(cn(Cc3ccccc3)c2-c2ccccc2)-c2oncc21 | 101 | 79.6% | 103% | 110% | 88.9% | 86.2% | 83.5% | 86.7% | 90.2% | 112% | 102 | 85.2% | 97% |  | 106 | 99.9 | 79.8% | 126% | 94.2% | 86.1% |
| C/C(=N\NC(N)=S)C(C)(C)O | 101 | 61% | 91.2% | 106% | 88.1% | 90.1% | 101% | 103% | 95.1% | 98.5% | 98.5 | 67.1% | 87.1% | 68.9 | 126 | 90.2 | 89.6% | 91.7% |  | 44.9% |
| O=C(Nc1cccc([N+](=O)[O-])c1)NN1CCCCCC1 | 90.4 | 107% | 105% | 95.6% | 87.2% | 83.1% | 96% | 76.2% | 97.2% | 112% | 105 | 81.3% | 96.5% | 92.5 |  | 94.6 | 96.2% | 77.3% | 86.1% | 106% |
| CCCCOCC(=O)NC(NP(=O)(N(C)C)N(C)C)C(Cl)(Cl)Cl (configuration not stated) | 140 | 122% | 106% | 107% | 120% | 113% | 118% | 103% | 110% | 125% | 107 | 98.1% | 110% | 92 | 134 | 143 | 92.3% | 118% |  | 99.5% |
| Cn1c(=O)c2[nH]c(C(O)c3ccc(Cl)cc3)nc2n(C)c1=O (configuration not stated) | 102 | 105% | 80.2% | 95.8% | 99.5% | 87.9% | 107% | 93.6% | 96.6% | 108% | 96.4 | 98.7% | 89.8% | 82.3 | 108 | 103 | 105% |  |  | 103% |
| CCOC(=O)c1cc2c(n1Cc1cccc(OC)c1)-c1oncc1CC2 | 28.7 | 4.06% (active) | -5.1% (active) | 37.4% | 22.4% | 32.7% | 8.61% (active) | 30.8% | 41.7% | 37.8% | 34.7 | 50.6% | 37.1% |  | 53.2 | 42.8 | 7.23% (active) | 10.8% | 13.1% | 33.1% |
| CCCCCCCCCCCCCC[n+]1ccc(C)cc1 | 47 | -9.48% (active) | -23.9% (active) | -50.2% (active) | -78.5% (active) | -37% (active) | -96.3% (active) | -71.5% (active) | -94.4% (active) | -20.4% (active) | 13.2 | -36.2% (active) | -2.55% (active) | 23.7 |  | 21.5 | 31.7% | 39.2% | -35.4% (active) | -36.6% (active) |
